Several values for one entry are separate records, joined by “and”; a condition that tells them apart may be missing. Equal values may be shown once. Hit rate of the full screen: of about 50,000 compounds, about 800 (1.6%) showed an effect of 50% or more. The entries come from a sample that favours strong results as a whole.
Biological target: Bcl-2-like protein 10 (Homo sapiens) (UniProt Q9HD36)
Test: TR3 peptide-Bcl-B binding displacers, biochemical primary FP assay, phenotype converters (AID 1240);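 note: 0% = Bcl-B with tracer peptide and DMSO and 100% = tracer peptide lacking Bcl-B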
Conditions: GST-Bcl-B / FITC-TR3 peptide fluorescence polarization; stronger effect = higher value; compound at 3.75 mg/L

Bcl-2-like protein 10 (Homo sapiens), sequence (Q9HD36 whole entry, looked up): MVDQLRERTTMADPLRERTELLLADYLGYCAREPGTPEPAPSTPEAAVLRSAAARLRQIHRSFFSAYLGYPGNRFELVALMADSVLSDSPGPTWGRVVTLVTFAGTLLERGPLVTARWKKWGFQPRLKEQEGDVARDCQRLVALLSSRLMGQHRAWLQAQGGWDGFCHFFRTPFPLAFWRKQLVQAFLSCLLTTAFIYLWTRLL

SMILES	displacement
Cc1ccc(N=C2NC(=O)/C(=C\c3ccc(C)o3)S2)cc1	-9.8%
CCOc1ccc(/C=C2\C(=O)C(C(=O)OC)=C(C)N2c2ccc(F)cc2)cc1	-6.6%
COC(=O)C1=C(C)N(c2cc(C)cc(C)c2)/C(=C/c2ccco2)C1=O	99.6%
CC(=O)C1=C(Nc2ccc(Br)cc2)CC(C)(O)C(C(C)=O)C1c1ccc(C)cc1 (stereo unspecified)	-4.9%
CCc1ccccc1NC(=O)c1cncc(Br)c1	5.4%
Cc1cc(S(=O)(=O)N2CCCC2C(=O)O)c(C)cc1Cl (stereo unspecified)	-5.8%
COc1ccc(C2=CC(c3cccs3)C=C(c3ccc(OC)cc3)O2)cc1	162%
COc1cccc(/C=C2\N=C(c3ccccc3OC)OC2=O)c1	-6%
COc1ccc(S(=O)(=O)N(CC(=O)Nc2ccc(C)c(C)c2)c2ccc(C)cc2)cc1OC	17.2%
CCOc1cc(/C=C2/C(=O)NC(=O)N(c3ccc(OC)cc3)C2=O)ccc1OCCOc1ccc([N+](=O)[O-])cc1	-0.9%
O=C1NN(c2ccc(Cl)cc2)C(=O)/C1=C\c1ccc(-c2ccc(Cl)c(C(=O)O)c2)o1	22.1%
Cc1cc(C)c2oc(-c3ccc(NC(=O)COc4ccccc4[N+](=O)[O-])cc3)nc2c1	89.3%
Cc1ccc(C(=O)Nc2ccc(NC(=O)c3ccco3)c(Cl)c2)cc1C	-8.9%
O=C1NC(=O)c2ccc3c4c(ccc1c24)CC3	55.5%
O=c1c2c(nc3cc(-c4cccs4)[nH]n13)CCC2	5.7%
COc1ccc(C2=C/C(=C\c3ccc(OC)c([N+](=O)[O-])c3)C(=O)O2)cc1	2.7%
N#C/C(=C/c1ccc(I)o1)c1ccc(Cl)cc1	-24.1%
O=C1OC(c2ccccc2F)=N/C1=C\c1cccc([N+](=O)[O-])c1	9.9%
O=C1/C(=C\c2ccc(-c3ccccc3Cl)o2)SC(=S)N1Cc1ccccc1	10%
CCOC(=O)c1ccc(-c2ccc(/C=C3/SC(=S)N(CC)C3=O)o2)cc1	31%
CCC(=O)Nc1ccc(O)c(-c2nc3cc(C)c(C)cc3o2)c1	-7%
CCOc1ccc(NC(=O)/C=C/c2ccc(Cl)cc2)cc1	10.1%

SMILES	displacement
CCOC(=O)c1c(NC(=O)C(C)N2C(=O)c3ccccc3C2=O)sc2c1CCC(C)C2 (stereo unspecified)	2.5%
Cc1cc(=O)oc2cc(OCc3ccc(F)cc3)c(Cl)cc12	16.8%
Cc1cc(=O)[nH]c(SCc2cccc(Oc3ccccc3)c2)n1	-8% and 5.2%
O=C(CC1S/C(=N\N=C\c2cccs2)NC1=O)Nc1ccc(Cl)c(Cl)c1 (stereo unspecified)	7.8%
COc1cc(C(=O)Nc2cccc(-c3cc4ccccc4oc3=O)c2)cc(OC)c1OC	3.9%
Cn1c(-n2c(CCCN3C(=O)c4ccccc4C3=O)nc3ccccc3c2=O)nc2ccccc21	35.4%
COc1ccc(-c2cc(C(=O)Nc3ccccc3F)c3ccccc3n2)c(OC)c1	82.3%
O=C(/C=C/c1ccc(-c2cccc([N+](=O)[O-])c2)o1)Nc1ccc(Cl)cc1	4.5%
Cc1ccc(C(=O)COc2cc(OCC(=O)c3ccc(C)cc3)c3c(C)cc(=O)oc3c2)cc1	10%
O=c1nc(/C=C/c2cc3c(cc2Br)OCO3)cc(C(F)(F)F)[nH]1	115%
Cc1c(Cl)cccc1NC1C=CS(=O)(=O)C1 (stereo unspecified)	14%
CCc1ccc(-c2csc(N3N=C(c4cccs4)CC3c3ccc(F)cc3)n2)cc1 (stereo unspecified)	0.2%
COC1=C(c2ccccc2)C(=O)c2ccccc2C1=O	-8.5%
N#C/C(=C\c1ccc(-c2ccc(Br)cc2)o1)c1nc2ccccc2[nH]1	2.1%
COc1ccc(C(=O)N=Nc2c(O)[nH]c3c(C)cc(Br)cc23)cc1	3%
CCN1C(=O)c2cccc3c(NC(=O)c4ccc(S(=O)(=O)N(C)C)cc4)ccc1c23	84.1%
CCCOc1ccc(/C=C2N=C(/C=C/c3ccccc3)OC/2=O)cc1OC	166%
Cc1cc(/C=C2\C(=O)NC(=S)N(c3cccc(Cl)c3Cl)C2=O)c(C)n1C	0.8%
Cc1cc(/C=C2/NC(=O)NC2=O)c(C)n1-c1ccc(Cl)cc1	10.7%
O=C(CC(c1ccccc1)c1ccccc1)Nc1ccccc1Br	-11.6%
Cc1cc(/C=C2/NC(=O)NC2=O)c(-c2ccccc2)n1-c1ccccc1	-5.1%
O=C1N=c2ccc(Cl)cc2=C1c1sc(NS(=O)(=O)Cc2ccccc2)nc1O	-7.2%

SMILES	displacement
O=C(Nc1cccnc1)c1cccc(C(=O)Nc2cccnc2)n1	-7.2%
COc1cc(C=C2C(=O)NC(=O)NC2=O)ccc1OCCSc1ccc(C)cc1	64.1%
O=C(NC1C2CC3CC(C2)CC1C3)c1ccccc1F (stereo unspecified)	4.9%
Cc1ccc(S(=O)(=O)N2CCN(C(=O)COc3ccc(Cl)cc3)CC2)cc1	-15.1%
C=CCOc1ccc(/C=C2/C(=O)NN(c3ccc(C)c(Cl)c3)C2=O)cc1OC	15.5%
Cc1ccc(/C=C2\SC(=S)N(c3ccc(C)c(C)c3)C2=O)o1	14.9%
CCOC(=O)c1ccc(N/C=C/C(=O)c2ccc(Cl)cc2)cc1	59.8%
O=C1C2ON(c3ccccc3)C(c3ccccc3)C2C(=O)N1Cc1ccccc1 (stereo unspecified)	5.9%
CCCC1=NN(c2ccc([N+](=O)[O-])cc2)C(=O)/C1=C\N(C)C	-5.5%
CCOC(=O)COc1ccc2cc(-c3nc4ccccc4[nH]3)c(=O)oc2c1	7.3%
O=C1c2ccc(Oc3ccc4c(c3)C(=O)N(Cc3cccnc3)C4=O)cc2C(=O)N1Cc1cccnc1	-7%
Cc1ccc(Cl)c(OCC(O)Cn2c(C)nc3ccccc32)c1 (stereo unspecified)	-11.5%
CCCC1CCc2nc3ccccc3c(C(=O)O)c2C1 (stereo unspecified)	-10.4%
O=C(COc1ccc2ccc(=O)oc2c1)OCc1ccccc1	10.9%
COC(=O)c1c(NC(=O)c2ccco2)sc2c1CCC2	91.1%
Cc1nn(-c2ccccc2)c2sc(C(=O)N/N=C/c3cc4c(cc3[N+](=O)[O-])OCO4)cc12	-1.4%
Cc1cccc(N2C(=O)/C(=C/c3ccc(N(C)C)cc3)SC2=S)c1	-5.4%
COc1ccc(C2=NN(C(=O)CCC(=O)O)C(c3ccccc3F)C2)cc1 (stereo unspecified)	12.3%
COc1cc(C=C2C(=O)c3ccccc3C2=O)ccc1OCc1ccc(F)cc1	88.7%
Cc1cc(Cl)ccc1OCC(=O)NCC1CCCO1 (stereo unspecified)	1.4%
CCOC(=O)C1=C(c2ccccc2)N=c2s/c(=C\c3cccnc3)c(=O)n2C1c1cc(OC)ccc1OC (stereo unspecified)	-3%
O=C(NCCCc1ccccc1)c1ccccc1	-1.3%

SMILES	displacement
CCN(CC)CCNc1nc2nonc2nc1NCCN(CC)CC	-0.5%
C#CCn1cc(/C=C(/C#N)C(=O)Nc2ccc(OCC)cc2)c2ccccc21	5.9%
CCOC(=O)C1=C(C)N=c2s/c(=C\c3cccs3)c(=O)n2C1c1cccc(OC)c1 (stereo unspecified)	12.9%
N#C/C(=C\c1ccccc1Cl)c1nc(-c2cccs2)cs1	-9.2%
Cc1sc(NC(=O)c2ccc(Br)o2)c(C(N)=O)c1C	10%
O=[N+]([O-])c1ccccc1S(=O)(=O)NCc1ccc2c(c1)OCO2	-3.4%
Cc1cccc(N2C(=O)/C(=C/c3cc(C)n(C)c3C)C(=O)NC2=S)c1C	111%
COc1ccc(/C=C2/SC(=S)N(Cc3ccccc3)C2=O)c2ccccc12	60.2%
O=C(/C=C/Nc1ccccc1F)c1ccccc1	8.2%
C/C(=N/NC(=O)c1sc2cc(F)ccc2c1Cl)c1cccs1	132%
CCN(CC)S(=O)(=O)c1ccc(NC(=O)c2ccco2)cc1	-5.1%
CN1CCN(C(=O)C(=O)Nc2cccc3ccccc23)CC1	-2.6%
Nc1nnc(CCC(=O)c2ccccc2)s1	3.5%
CCOC(=O)C1=C(O)CSC1=Nc1ccc([N+](=O)[O-])cc1	112%
COc1cc(C(=O)c2cc(Br)ccc2NC(=O)COc2ccccc2)cc(OC)c1OC	57.3%
O=C(NC(=S)Nc1ccc2oc(-c3ccccc3)nc2c1)c1ccccc1	-10.6%
COc1ccccc1N1C(=O)c2cccc3c(Cl)ccc(c23)C1=O	22.2%
O=C(NCc1ccc2c(c1)OCO2)c1ccccc1F	14.1%
Cc1ccc(/C=C2\SC(=S)N(c3ccc(F)cc3)C2=O)o1	101%
C=CCOc1ccccc1/C=C1\N=C(c2ccc(C)cc2)OC1=O	-2.1%
Cc1ccc(-c2ccc(OCC(=O)Nc3ccccc3C(N)=O)cc2)cc1	4.4%
O=C(COc1ccc(Cl)cc1Cl)N1CCN(C(=O)COc2ccc(Cl)cc2Cl)CC1	2%

SMILES	displacement
COc1ccc(OC)c(/C=c2\sc3nc4c(Br)c(C)c(C)cc4n3c2=O)c1	19.8%
Cc1ccc(-c2nc3ccccc3[nH]2)s1	0.7%
O=C(/C=C/c1ccccc1)Nc1nnc(-c2ccncc2)s1	-6%
COc1ccc(N2CC(C(=O)N/N=C/c3cccs3)CC2=O)cc1 (stereo unspecified)	65%
COc1ccc(/C=C2\C=C(c3ccc(Br)cc3)OC2=O)cc1[N+](=O)[O-]	70%
O=C(Nc1ccccc1F)c1cncc(Br)c1	3.9%
O=C(Nc1cccc2nsnc12)c1ccc(Br)o1	69.6%
O=C1c2ccc3c4c(ccc(c24)C(=O)N1Cc1ccco1)CC3	9.5%
O=C(c1ccc(N2CCN(C(=O)c3ccccc3F)CC2)cc1)c1cccc(F)c1	-53.4%
COc1ccc2nc(Nc3nc(C)cc(-c4ccccc4)n3)nc(C)c2c1	-14.2%
COc1ccc(NC2(c3ccccc3)C(=O)c3c(Cl)c(Cl)c(Cl)c(Cl)c3C2=O)cc1	4.4%
O=c1oc2c(CN3CCOCC3)c(O)ccc2cc1-c1nc2ccccc2s1	118%
O=c1/c(=C/c2cccc(Br)c2)sc2nc3ccccc3n12	14.5%
c1ccc(Oc2cccc(CSc3nnnn3-c3ccccc3)c2)cc1	1%
O=C(/C=C/c1cccc([N+](=O)[O-])c1)Nc1ccc(-c2nc3ncccc3o2)cc1	45.3%
CCC1=NN2C(=N)/C(=C/c3ccc(-c4ccc(F)c(Cl)c4)o3)C(=O)N=C2S1	-0.2%
Cc1ccc(N2CC(C(=O)Nc3ccccc3Br)CC2=O)cc1 (stereo unspecified)	11.9%
COc1ccc(OC)c(CN2CCN(S(C)(=O)=O)CC2)c1	-14%
